# Screening results (PubChem BioAssay)
# A selection: hits, their analogues and other compounds. The true share with any hit is near 1.2%.
# GALR2 agonist: GALR2 (human) receptor agonism | activation, % (no concentration beside the values) | GALR2-expressing cells, agonist activation read-out | hit rate 0.48% among 140,000 | AID 803; in the data active = activation above about 5%, passing the limit was not always enough;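 note: 0% = vehicle buffer wells and 100% = reference agonist at full effect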
# Target sequence (O43603 whole entry, looked up): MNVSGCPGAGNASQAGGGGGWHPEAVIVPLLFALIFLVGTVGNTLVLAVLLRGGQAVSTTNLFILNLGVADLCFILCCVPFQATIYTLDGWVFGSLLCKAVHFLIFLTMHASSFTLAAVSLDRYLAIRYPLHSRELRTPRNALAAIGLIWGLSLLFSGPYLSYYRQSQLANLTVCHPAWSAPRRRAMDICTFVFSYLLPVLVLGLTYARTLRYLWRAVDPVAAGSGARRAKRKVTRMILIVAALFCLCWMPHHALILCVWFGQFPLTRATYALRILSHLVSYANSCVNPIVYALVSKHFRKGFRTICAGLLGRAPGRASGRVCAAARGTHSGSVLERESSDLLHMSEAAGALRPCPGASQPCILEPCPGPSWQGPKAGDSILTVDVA
# GALR2 blocker: blocks the human galanin receptor 2 | GALR2-expressing cells, antagonist mode | inhibition, % at 4 µM | hit rate 0.39% among 140,000; in the data active = inhibition above about 27%;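 note: cells stimulated with galanin 1-16 at roughly its EC80; 0% = agonist challenge control and 100% = basal control without agonist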
# S1P2 ag: S1P2 (human) receptor agonism | AID 729 | S1P2-expressing cell line, agonist reporter read-out | hit rate 0.46% among 97,000 | activation, % at 4.5 µM; in the data active = activation above about 16%;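 note: 0% = vehicle low control and 100% = maximal reference agonist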
# S1P2 antag: blocks the human S1P2 receptor | O95136 | cell-based S1P2 antagonist assay, inhibition at 5 uM | inhibition, % at 5 µM | hit rate 0.21% among 97,000 | AID 736; in the data active = inhibition above about 45%;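 note: CRE beta-lactamase reporter cells expressing human S1P2 stimulated with S1P; 0% = agonist at EC80 alone and 100% = agonist plus reference antagonist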
# GALR2 agon conf: GALR2 (human) agonism confirmed; shares compounds with GALR2 agonist; GALR2-expressing cells, agonist activation; activation, % at 5.6 µM; hit rate 10% among 460; AID 864; in the data active = activation above about 8.4%;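 note: 0% = buffer-only vehicle wells and 100% = full reference agonist response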
# BLA activ ctr: beta-lactamase activation, GALR2 counterscreen; shares compounds with GALR2 agonist; CHO NFAT-bla reporter, beta-lactamase FRET activation; activation, % at 5.6 µM; hit rate 10% among 460;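 active = activation above the screen-wide mean activation plus 3 SD, cut at about 8% in these data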;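 note: 0% = DMSO with PBS wells and 100% = thapsigargin positive control wells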
# Starred values were filed as active, the others as inactive; / = not tested or not shown.
SMILES,GALR2 agonist,GALR2 blocker,S1P2 ag,S1P2 antag,GALR2 agon conf,BLA activ ctr
NC(=O)c1sc2nc(-c3ccco3)ccc2c1N,0,-21,-5,14,/,/
CCOC(=O)c1ccc(NC(=O)CCc2ccc(CC)o2)cc1,8,-6,-2,1,-1,0
COc1ccc(CNC(=O)COc2ccc([N+](=O)[O-])cc2)cc1,-2,-3,-8,-4,/,/
CCC(C)N=CC1=C(O)C(C(=O)OC)C(C)(C)CC1=O (stereo not given),49*,-3,-7,-5,0,-1
N#Cc1ccc(NC(=O)COC(=O)CCNS(=O)(=O)c2ccccc2)cc1,-2,5,/,/,/,/
COC(=O)CN1C(=O)C2(OCCCO2)c2ccccc21,-1,4,-2,16,/,/
COc1cc2c(cc1OC)-c1cc(NC3CCCCCC3)nc(=O)n1CC2,-1,-11,42*,-44,/,/
O=C(Nc1cccc2ncccc12)C12CC3CC(CC(C3)C1)C2,0,-14,-4,-9,/,/
O=C(C1CCCN(S(=O)(=O)c2ccccc2[N+](=O)[O-])C1)N1CCN(c2ccccc2)CC1 (stereo not given),-1,-2,/,/,/,/
O=C(c1ccco1)N1CCN(C(=O)c2cc3c(=O)oc4ccccc4c3s2)CC1,30*,1,-5,-8,-1,-1
CCCOc1cc(N(CC)CC)ccc1/C=C(/C#N)c1nc2ccc(C)cc2[nH]1,-3,25,0,1,/,/
CN(C)c1ccc(C(=O)OCC(=O)NCC2CCCO2)cc1 (stereo not given),0,-5,0,-20,/,/
CC1CCN(c2ccccc2NC(=S)NC(=O)c2ccc(-c3cccc([N+](=O)[O-])c3)o2)CC1,21*,8,-3,9,-1,-1
CCOC(=O)C1C(=O)CC(C)(O)C(C(=O)OCC)C1c1ccc(OC)cc1 (stereo not given),1,-14,0,-22,/,/
O=C(CSc1nnc(SCc2cccc3ccccc23)s1)N/N=C/C=C/c1ccccc1[N+](=O)[O-],-1,-2,/,/,/,/
COc1ccc(S(=O)(=O)n2nc(-c3cc(OC)c(OC)c(OC)c3)cc2N)cc1OC,0,9,/,/,/,/
CC(=O)c1c(C)[nH]c(C(=O)COc2ccc(C#N)cc2)c1C,-1,8,-7,8,/,/
CCCCNC(=S)NNC(=O)c1ccco1,-3,7,-2,-9,/,/
COc1cc2c(cc1OC)C(c1cc3ccccc3oc1=O)=NC(C)(C)C2,0,13,33*,-58,/,/
CCOC(=O)C1=C(Cc2ccc(C)cc2)C(=O)c2ccccc2C1=O,-3,16,-1,9,/,/
COc1ccc(C(=O)c2sc(Nc3cccc(OC)c3)c(C(=O)Nc3cccc(C)c3C)c2N)cc1,16*,9,-2,6,1,0
CC(C)(C)Nc1nc(N2CCCC2)nc(N2CCCC2)n1,-1,4,-7,47*,/,/
Cc1nn2c(-c3cccc(NC(=O)CSc4nc5ccccc5o4)c3)nnc2c2ccccc12,-1,1,2,-3,/,/
CCn1c(=O)cc(OCC(=O)Nc2cccc(C)n2)c2ccccc21,120*,6,1,-8,-1,-1
CCc1cc(=O)oc2c(CN3CCCC3)c(O)c(Cl)cc12,2,-12,9,0,/,/
SMILES,GALR2 agonist,GALR2 blocker,S1P2 ag,S1P2 antag,GALR2 agon conf,BLA activ ctr
Cc1ccc(S(=O)(=O)C(C#N)c2nc3ccccc3nc2N2CC(C)OC(C)C2)cc1C (stereo not given),-1,0,-7,1,/,/
COc1ccccc1NS(=O)(=O)c1cc([N+](=O)[O-])ccc1N/N=C/c1c[nH]c2ccccc12,-3,6,-15,62*,/,/
Cc1nn(-c2ccc([N+](=O)[O-])cc2)c2c1C(c1cccc(Br)c1)N1C(=N2)C(=O)Nc2ccccc21 (stereo not given),0,6,/,/,/,/
CCOCCCn1c(=NC(=O)c2cccnc2)c(C(=O)OCC)cc2c(=O)n3ccccc3nc21,6.0*,-10,10,-28,/,/
COc1cc(/C=C/C(=O)Nc2nc3ccc(S(=O)(=O)N(C)C)cc3s2)cc(OC)c1OC,2,11,/,/,/,/
CCOC(=O)N1CCN(S(=O)(=O)c2c(C)cc(C)cc2C)CC1,-1,-8,1,17,/,/
O=C(Nc1ncc(S(=O)(=O)c2ccc([N+](=O)[O-])cc2)s1)c1cccc2ccccc12,4,1,/,/,/,/
C=CCOc1ccc(C2/C(=C(\O)c3ccc(F)cc3)C(=O)C(=O)N2CCCN(C)C)cc1 (stereo not given),8.3*,7,-10,6,0,0
CCOC(=O)/C(=C/c1ccc(N2CCC(c3ccccc3)=N2)cc1)C(C)=O,14*,9,/,/,4,11*
N/C(=N\O)c1ccc(NC(=O)c2cccs2)cc1,25*,3,/,/,-1,-2
N#CCSc1nc2cc(C(=O)N3CCCC3)ccc2c(=O)n1Cc1ccccc1,1,-4,0,-3,/,/
Cc1ccc2nc(-c3ccccc3Cl)cc(C(=O)Nc3cc(C)on3)c2c1,17*,-5,-1,3,0,0
COc1ccc(C(=O)N/C(=C\c2ccc3c(c2)OCO3)C(=O)NCCc2nc3ccccc3[nH]2)cc1,0,-1,/,/,/,/
CCOc1ccc(Nc2nc(Cc3nnc(SCC(=O)c4ccc(C)c(C)c4)o3)cs2)cc1,19*,5,-4,5,-1,0
OCCN(CCO)c1ncnc2c1oc1ccc(Br)cc12,-1,-15,20*,-52,/,/
COC(=O)c1ccc(N2CCCCC2)c(NS(=O)(=O)c2ccc(C)cc2)c1,18*,0,-3,0,0,0
Cc1nc(SCC(=O)N(C)Cc2ccco2)c2c(C)c(C)sc2n1,11,-1,3,-23,0,0
Cc1cc(NC(=O)c2ccccc2Cl)no1,-1,13,0,15,/,/
O=C(Cc1nn[nH]n1)c1ccccc1O,-1,11,/,/,/,/
C=CCNc1cc(C)oc(=O)c1C(=O)CCC,-2,2,3,-41,/,/
c1ccc(-c2cn3nc(-c4ccccc4)c(-c4ccccc4)nc3n2)cc1,9,19,-1,31,2,0
CCOc1ccc(N/C=C/C(=O)c2ccccc2)c([N+](=O)[O-])c1,-1,-12,/,/,/,/
CC1CN(C2CCN(S(=O)(=O)c3ccccc3)CC2)CC(C)O1 (stereo not given),-1,-6,1,-18,/,/
COC(=O)c1ccc(N2CCN(S(=O)(=O)c3ccc(C)cc3)CC2)c([N+](=O)[O-])c1,-3,10,-7,29,/,/
CN(Cc1cc([N+](=O)[O-])c2cccnc2c1O)C1CCCCC1,23*,6,/,/,0,-2
Cc1ccc(S(=O)(=O)Cn2nnnc2C(c2ccccc2)N2CCN(c3ncccn3)CC2)cc1 (stereo not given),0,-1,-7,-6,/,/
CC(=O)c1cccc(NC(=O)C23CC4CC(C2)CC(n2cncn2)(C4)C3)c1,-2,-1,/,/,/,/
CC(OC(=O)c1cc(-c2cccnc2)nc2ccccc12)C(=O)Nc1ccc2ccccc2c1 (stereo not given),0,-1,/,/,/,/
Cc1cc(NC(=O)COC(=O)c2cc(S(=O)(=O)N3CCOCC3)ccc2N2CCCCC2)no1,5,9,-3,4,/,/
